This is a sample that favours compounds with a hit; in the whole collection about 2.6% have one here.
HSP90 inh: inhibitors of HSP90 luciferase refolding in rabbit reticulocyte lysate. inhibition, % at 5.6 µM. AID 1789. luciferase refolding luminescence, 3 h. actives 0.91% (n = 290,000);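 active = inhibition above the screen-wide mean plus 3 SD, computed separately per campaign, cut at about 16% in these data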;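 also: 0% = DMSO wells and 100% = 60 µM geldanamycin wells; inhibitors lower the luminescence because luciferase stays unfolded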
TWEAK Fn14 block: TWEAK-Fn14 signaling inhibition; TWEAK-stimulated Fn14 reporter cells, luciferase luminescence, 8 h; inhibition, % at 10 µM; actives 2% (n = 360,000); AID 1159606; in the data active = inhibition above about 50%
TROY NFkB inh: blocks TROY-dependent signaling in reporter cells; actives 0.98% (n = 360,000); inhibition, % at 10 µM; Q293 LMP1-TROYcd NF-kB luciferase reporter, 4 h;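 active = compounds whose plate-normalised and pattern-corrected inhibition of the luciferase reporter signal at the single screening dose is 50% or more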
EBV LMP1 NFkB: inhibitors of Epstein-Barr LMP1-induced NF-kappaB reporter. LMP1-induced NF-kappaB luciferase reporter cells, luminescence. inhibition, % at 12.5 µM. actives 0.69% (n = 350,000); in the data active = inhibition above about 41%;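 also: 0% = neutral control wells and 100% = reference inhibitor control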
aDG glyco up: alpha-DG glycosylation activation; Pro5-aDG cells, alpha-DG glycosylation AlphaScreen (IIH6); 0% Pro5, 100% B10-LARGE cell signal; activation, % at 10 µM; actives 0.22% (n = 360,000); AID 624168;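 active = activation of at least 8% versus controls, or a plate z-score of at least 8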;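 also: Pro5 are CHO cells carrying HIG-tagged alpha-DG that lacks glycosylation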
LGR2 inh: blocks bursicon-induced cAMP signaling via Drosophila LGR2. HEK293 LGR2, CRE-luciferase, bursicon-stimulated, 4 h. inhibition, % at 9.99 µM. actives 0.35% (n = 380,000);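 active = drop in luminescence signal, shown as inhibition above about 50% in the replicate tests, limit read from the data, passing the limit was not always enough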;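 also: agonist challenge used bursicon conditioned medium at about half maximal strength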
* marks the source's active call; other numbers are inactive results; u = inconclusive; x = no result shown.

SMILES	HSP90 inh	TWEAK Fn14 block	TROY NFkB inh	EBV LMP1 NFkB	aDG glyco up	LGR2 inh
CCOc1cc(/C=N/NC(N)=S)cc(Br)c1OCc1ccccc1C	5.5	36.1	-3.3	-66.9	0.6	x
CC(C)NC(=O)N[C@@H]1CC[C@@H](CCNS(=O)(=O)c2ccc(F)cc2)O[C@H]1CO	x	x	x	x	x	2.6
COc1cc(CC(NC(C)=O)C(=O)NC2CCN(C(=O)C3CC3)CC2)cc(OC)c1 (stereo not drawn)	3.9	12.5	55.0*	0.5	-0.2	1.3
Cc1ccc(C(=O)Nn2c(N)c(S(=O)(=O)c3ccc(C)cc3)c3nc4ccccc4nc32)cc1	5.7	22.9	7.0	-3.0	0.0	x
CNC(=O)/C(C#N)=C/c1c(N2CC(C)OC(C)C2)nc2ccccn2c1=O (stereo not drawn)	-3.0	2.9	-0.5	1.5	0.1	3.3
N#Cc1c(NC(=O)CSc2ncn[nH]2)sc2c1CCCCC2	10.2	75.4*	46.0	36.2	-0.1	17.1
COc1cc(/C=C/c2nc(N)nc(-c3ccccc3O)n2)cc(OC)c1OC	-3.7	52.5*	17.6	-40.1	3.8	-7.0
CC(C)C(=O)Nc1nnc(S(=O)(=O)N(C)c2ccc(Cl)cc2)s1	1.4	71.9*	19.2	-3.3	0.0	-0.2
O=C(COC(=O)c1ccccc1C(=O)c1ccc(Cl)c([N+](=O)[O-])c1)NC1CC1	-4.6	95.2*	65.3*	49.7*	0.0	105.3*
Cc1noc(C)c1NC(=O)Nc1ccc2c(c1)C(=O)N([C@@H](C)CO)C[C@@H](C)[C@@H](CN(C)C(=O)C1CCCCC1)OCCCC[C@@H](C)O2	x	x	x	x	x	-2.3
CN(N)c1nc(C(F)(F)F)nc2ccccc12	1.4	1.3	8.3	3.1	0.0	-9.3
Cn1cnc(S(=O)(=O)N2C[C@@H](O)COC[C@@H]3O[C@@H](CC(=O)NCc4cccc(F)c4)CC[C@H]32)c1	x	x	x	x	x	-13.2
c1cncc(-c2nnc(SCc3nc4ccccc4[nH]3)o2)c1	0.3	24.5	74.2*	-5.2	0.0	x
CCCN1C[C@H](C)[C@H](OC)CN(C)C(=O)c2cc(NC(=O)COC)ccc2OC[C@@H]1C	x	x	x	x	x	17.1
O=C1c2ccccc2C(Nc2cccnc2)N1Cc1ccccc1 (stereo not drawn)	-0.4	1.6	-16.4	81.9*	-0.2	-4.1
O=C(NCc1ccc2c(c1)OCO2)[C@@H]1[C@@H](CO)[C@@H]2Cn3c(cccc3=O)[C@H]1N2Cc1ccccc1	x	x	x	x	x	-1.5
O=C(COc1ccccc1)N1CCc2ccccc21	7.5	-21.5	-58.5	-0.3	0.1	-53.3
COc1ccc(-n2c(Cc3cccn3C)nnc2SCC(=O)Nc2cc(Cl)ccc2OC)cc1	-4.1	62.3*	3.0	-19.5	0.2	-4.0
CN(C)S(=O)(=O)c1cccc(NC(=O)c2cccc(S(=O)(=O)N3CCc4ccccc43)c2)c1	x	60.3*	34.7	7.8	1.1	20.9
Cc1csc(NC(=O)c2cccnc2)n1	-3.7	82.6*	-18.5	-5.6	0.0	-4.7
CNC[C@H]1OCCCC[C@H](C)Oc2ccc(NC(=O)Nc3ccc(F)cc3)cc2C(=O)N([C@H](C)CO)C[C@H]1C	x	x	x	x	x	15.3
Cc1ccc(CSc2nc3ccncc3n2CC(=O)Nc2cc(C)cc(C)c2)cc1	3.0	-0.9	-60.1	-7.3	-0.1	-53.8
CCOC(=O)c1sc(NC(=O)c2ccc(S(=O)(=O)N3CCCCC3)cc2)nc1-c1ccccc1	-1.0	71.3*	16.7	-9.1	0.0	14.5
CN(CC(=O)NCCN1CCOCC1)S(=O)(=O)c1ccc(Cl)cc1	x	-0.3	10.0	0.7	-0.1	x
COc1ccccc1/C=C/C(=O)c1ccccc1	-3.2	12.0	-50.9	-16.9	0.2	-58.1
SMILES	HSP90 inh	TWEAK Fn14 block	TROY NFkB inh	EBV LMP1 NFkB	aDG glyco up	LGR2 inh
CCCC#Cc1cnc2c(c1)C(=O)N([C@@H](C)CO)C[C@H](C)[C@@H](CN(C)S(=O)(=O)c1cn(C)cn1)O2	x	x	x	x	x	17.5
O=C(CCc1ccccc1)NC(NC(=S)Nc1ccc(Br)cc1)C(Cl)(Cl)Cl (stereo not drawn)	7.4	-3.5	23.6	16.6	2.1	4.3
COc1ccc(C(=O)NCCCNC(=O)c2cc3ccccc3[nH]2)cc1OC	4.8	-3.1	15.7	75.5*	0.2	-10.5
Cc1cccc(NC(=O)CSc2nnc(-c3cc(C)n(-c4ccccc4)c3C)o2)c1C	7.1	3.4	44.4	4.5	-0.2	x
COC(=O)C1=C(C)N(c2cc(C)cc(C)c2)/C(=C/c2ccc(O)cc2)C1=O	0.6	57.9*	12.7	51.6*	1.2	28.8
C[C@@H]1CN([C@@H](C)CO)S(=O)(=O)c2ccc(C3=CCCC3)cc2O[C@H]1CN(C)C(=O)c1cccnc1	x	x	x	x	x	-1.2
Cc1cc(C)cc(COc2ccc3c(C)c(CC(=O)O)c(=O)oc3c2C)c1	0.5	3.6	-8.7	-5.1	0.0	-1.8
Cc1ccc(C(=O)N2c3ccccc3N(Cc3ccccc3)C(=O)C2(C)C)cc1	5.5	52.7*	36.4	23.4	0.1	0.0
COc1cccc(N/C(N)=N/c2nc(C)cc(=O)[nH]2)c1	-1.9	-2.4	-0.5	-3.1	-0.1	x
O=C(Nc1cccc2nsnc12)c1ccc(-c2ccc(Br)cc2)o1	3.7	9.0	4.0	-7.7	-0.1	-5.6
Cc1ccc(-c2nc(-c3ccccc3)no2)cc1	-2.2	62.0*	47.0	-13.7	-0.4	x
CCCCCn1c2c(c(=N)c3ccccc31)CCC2	7.0	4.0	15.2	8.3	0.1	13.9
CCOc1ccc(CNc2ccc(N3CCCC3)cc2)cc1	6.1	55.2*	39.6	9.1	-0.4	x
O=C(CCS(=O)(=O)c1ccc(Br)cc1)NCc1cccs1	16.7*	17.4	0.4	5.5	0.0	10.8
CCN(CC)CCC(=O)N1C/C(=C/c2ccccc2)C(=O)/C(=C\c2ccccc2)C1	x	106.8*	62.7*	u	-0.3	92.2*
COc1ccccc1NC(=O)NC1CC(=O)N(c2ccc3c(c2)OCCO3)C1 (stereo not drawn)	x	12.7	-8.2	-3.3	-0.2	6.8
O=C(O)/C=C/C(=O)Nc1ccc(Oc2ccccc2)cc1	3.9	10.6	-21.1	3.0	0.1	-3.5
CCOc1cc(/C=C/C(=O)Nc2ccc(C(=O)NCCN(CC)CC)cc2)ccc1OCC(C)C	8.4	-28.5	-7.8	-18.7	-0.9	102.9*
C[C@H](CO)N1C[C@H](C)[C@H](CN(C)Cc2ccncc2)Oc2ccc(NS(=O)(=O)c3ccc(Cl)cc3)cc2CC1=O	x	x	x	x	x	-24.9
